The record followed here is PubChem BioAssay (EPA / NIEHS).

Calls of active or inactive are those of the source. Rule for the calls: active = hit-call score of the fitted dose curve at least 0.9, where 1 is the maximum; inactive = score below 0.9.

A short description of this assay: APR_HepG2_NuclearSize_1hr: Apredica 1-hour HepG2 Assay for Nuclear Size (AID 2282670). The following applies: high-content imaging, actives raise or lower the signal. The protocol:
APR_HepG2_1hr is a cell-based, multiplexed-readout assay that uses HepG2, a human liver cell line, with measurements taken at 1 hour after chemical dosing in a 384-well plate.APR_HepG2_NuclearSize_1hr is one of 10 assay component(s) measured or calculated from the APR_HepG2_1hr assay. It is designed to make measurements of cell phenotype, a form of morphology reporter, as detected with fluorescence intensity signals by HCS Fluorescent Imaging technology.Data from the assay component APR_HepG2_NuclearSize_1hr was analyzed into 1 assay endpoint. This assay endpoint, APR_HepG2_NuclearSize_1hr, was analyzed with bidirectional fitting relative to DMSO as the negative control and baseline of activity. Using a type of morphology reporter, measures of all nuclear dna for gain or loss-of-signal activity can be used to understand the signaling at the nuclear-level. Furthermore, this assay endpoint can be referred to as a primary readout, because this assay has produced multiple assay endpoints where this one serves a signaling function. To generalize the intended target to other relatable targets, this assay endpoint is annotated to the cell morphology intended target family, where the subfamily is organelle conformation.
Cells were treated with dimethyl sulfoxide (DMSO) as a solvent control at a final concentration of 0.5% v/v or with compounds in DMSO with a resulting final DMSO concentration of 0.5% v/v. Compound treatment was done at concentrations of 0.39, 0.78, 1.56, 3.12, 6.24, 12.5, 25, 50, 100, and 200 uM in duplicate on each plate. Cells were treated with compounds for 1, 24, or 72 hr. Carbonyl […] m-chloro-phenylhydrazone (CCCP) and taxol were used as positive controls for mitochondrial function and cytoskeletal stability, respectively; DMSO served as the negative control for this experiment. Cells were fixed by the direct addition of 50 uL formaldehyde in Hank's Balanced Salt Solution (HBSS) to a final concentration of 3.7%. After incubation in the fixation medium for 30 min at room temperature (293-298 K), cells were rinsed twice with HBSS and treated with cell permeabilization buffer (16 uL of 0.5% Triton X-100) for 10 min at room temperature (293-298 K) before labeling. For mitochondrial membrane potential and mitochondrial measurements, pre-fixed cells were incubated with 50 uL of MitoTracker Red CMXRos (Invitrogen) at a concentration of 250 nM for 30 min before fixation. In the remaining cases, post-fixed cells were labeled by incubation with a multiplexed mixture of primary antibodies in HBSS for 60 min at room temperature (293-298 K) to detect immunoreactivity of c-Jun (1:500), phospho-histone H3 (1:100), phospho-histone H2A.x (1:200), p53 (1:400), alpha-tubulin (1:200) and Hoechst 33342 (2 ug/mL). Cells were labeled for multiplexed imaging on two separate plates: a) Hoechst 33342, MitoTracker Red, phospho-histone H3, and alpha-tubulin, and b) Hoechst 33342, phospho-histone H2A.x, and c-Jun. A final rinse with HBSS (50 uL) was performed before analysis. The primary and secondary antibodies for the proteins were phospho-histone H3 (rabbit anti-phospho-histone H3 and FITC-donkey anti-rabbit IgG), phospho-histone H2A.x (mouse anti-phospho-histone H2A.x and FITC-donkey anti-mouse IgG), c-Jun (rabbit anti-phospho-c-Jun and Cy3-donkey anti-rabbit IgG), p53 (sheep anti-p53 and Cy5-donkey anti-sheep IgG), alpha-tubulin (mouse anti-alpha-tubulin and Cy5-donkey anti-mouse IgG). These antibodies are available as the CellCiphr HepG2 assay kit (Millipore).Digital images of each well were captured using a Cellomics ArrayScan VTI (Thermo Scientific Cellomics) (0.8 NA objective, 0.63x optical coupler, and XF-93 filter set) at 20x magnification. The images were acquired using the autofocus feature of the ArrayScan instrument, which entails the following steps. First, the camera focuses on channel 1 (Hoechst 33342), where nuclei are identified. Second, a Z offset of 1 um is used for capturing mitochondria (MitoTracker Red). […]
Regarding `CCCOCC(=Nc1ccc(Cl)cc1C(F)(F)F)n1ccnc1`, the molecule was classed as inactive.
With `CSc1nc(NC(C)C)nc(NC(C)C)n1`, the molecule was called inactive.
In the case of `CCCCOC(=O)[C@@H](C)Oc1ccc(Oc2ccc(C#N)cc2F)cc1`, the molecule was called inactive.
For `COc1cccc(C(=O)NN(C(=O)c2cc(C)cc(C)c2)C(C)(C)C)c1C` the value was “inactive”; for `COc1cc(OC)nc(Sc2cccc(Cl)c2C(=O)O)n1`, “inactive”.
For the molecule `CCc1cnc(C2=NC(C)(C(C)C)C(=O)N2)c(C(=O)O)c1` (stereo not given), the call was inactive.
`CNC(=O)ON=C(SC)C(=O)N(C)C`: the molecule was classed as inactive.
Consider `COP(=O)(OC)SCn1c(=O)oc2cc(Cl)cnc21`, for which the result was inactive.
The result for `Cc1ccn2nc(S(=O)(=O)Nc3c(F)cccc3F)nc2n1` reads “inactive”.
The result for `CC(C1CC1)C(O)(Cn1cncn1)c1ccc(Cl)cc1` (stereo not given) reads “inactive”; that for `CN1COCN(Cc2cnc(Cl)s2)C1=N[N+](=O)[O-]`, “inactive”; that for `CCOP(=O)(NC(C)C)Oc1ccc(SC)c(C)c1` (stereo not given), “inactive”.
As to `CON=C(C(=O)OC)c1ccccc1CON=C(C)c1cccc(C(F)(F)F)c1`, the molecule was classed as inactive.
For `CNC(=O)Oc1cccc2c1OC(C)(C)O2`, the molecule was classed as inactive.
In the case of `CCOP(=S)(OCC)Oc1cc(C)nc(C(C)C)n1`, the call was inactive.
For `CCCSP(=O)(OCC)SCCC` the value was “inactive”; for `CCOP(=S)(Oc1cnc(C(C)(C)C)nc1)OC(C)C` (stereo not given), “inactive”; for `CCCOc1nn(C(=O)NS(=O)(=O)c2ccccc2C(=O)OC)c(=O)n1C`, “inactive”.
The result for `CCNc1nc(Cl)nc(NC(C)(C)C#N)n1` reads “inactive”.
For the molecule `C=C(C)[C@H]1Cc2c(ccc3c2O[C@@H]2COc4cc(OC)c(OC)cc4[C@@H]2C3=O)O1`, the result was inactive.
`C#CC(C)(C)NC(=O)c1cc(Cl)cc(Cl)c1`: the outcome was inactive.
Take `CCOP(=O)(OCC)Oc1cc(C)nc(C(C)C)n1`: the molecule was called inactive.
For the molecule `CCC(=NOC/C=C/Cl)C1=C(O)CC(C2CCOCC2)CC1=O` (stereo not given), the outcome was inactive.
Take `COc1ccc(C(=CC(=O)N2CCOCC2)c2ccc(Cl)cc2)cc1OC`: the outcome was inactive.
Regarding `O=c1ccc(=O)[nH][nH]1`, the call was inactive.
In the case of `CC(C)=CC1C(C(=O)OCN2C(=O)C3=C(CCCC3)C2=O)C1(C)C` (stereo not given), the outcome was inactive.
`CC(COc1ccc(Oc2ccccc2)cc1)Oc1ccccn1` (stereo not given): the outcome was inactive.
Regarding `Nc1nc(N)nc(NC2CC2)n1`, the molecule was classed as inactive.
Take `CCc1cccc(CC)c1N(COC)C(=O)CCl`: the call was inactive.
Turning to `CN(C)[C@@H]1C(=O)C(C(N)=O)=C(O)[C@@]2(O)C(=O)C3=C(O)c4c(O)cccc4[C@@](C)(O)[C@H]3[C@H](O)[C@@H]12`, the molecule was called inactive.
For `S=C1NCCN1` the value was “inactive”; for `CC1=NNC(=O)N(/N=C/c2cccnc2)C1`, “inactive”.
With `COP(=O)(OC)C(O)C(Cl)(Cl)Cl` (stereo not given), the molecule was classed as inactive.
Regarding `CN(C)C(=O)Nc1cccc(C(F)(F)F)c1`, the molecule was classed as inactive.
`CCCCN(CC)c1c([N+](=O)[O-])cc(C(F)(F)F)cc1[N+](=O)[O-]`: the call was inactive.
With `CCOC(=O)CC(SP(=O)(OC)OC)C(=O)OCC` (stereo not given), the molecule was called inactive.
In the case of `O=[N+]([O-])c1cc(C(F)(F)F)c(Cl)c([N+](=O)[O-])c1Nc1ncc(C(F)(F)F)cc1Cl`, the molecule was called inactive.
With `CNc1cnn(-c2cccc(C(F)(F)F)c2)c(=O)c1Cl`, the molecule was classed as inactive.
`CSC1=N[C@@](C)(c2ccccc2)C(=O)N1Nc1ccccc1`: the molecule was called inactive.
Regarding `CSc1nnc(C(C)(C)C)c(=O)n1N`, the molecule was called inactive.
